Screening results from PubChem BioAssay.
This excerpt belongs to a sample that is enriched for hits.
Pf Dd2 growth = blocks in vitro growth of P. falciparum Dd2; AID 1347417; 4.3% of 120,000 active; P. falciparum Dd2 growth, SYBR Green, 72 h; Potency, µM (highest dose often 28.9 µM), without a hit: at the top dose activity, negative = inhibition, most hits filed as inhibitors; active = well fitted inhibition curve with a large enough effect;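 also: plate controls were DMSO vehicle for no effect and reference drug for full effect; nearly all actives have a fitted effect of over 65% in size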
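Infected erythrocytes (Dd2, 0.3% parasitemia, 2.5% hematocrit final) are added to compound in RPMI-1640/Albumax II medium, grown 72 h at 37C in low oxygen, then lysed with saponin/Triton-X containing SYBR Green and read by fluorescence.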
* marks the source's active call; other numbers are inactive results; i = inactive; [ ] = another dose, or the depositor's remark. Potency is read from the fitted curve at half-maximal effect.

SMILES	Pf Dd2 growth
COc1ccccc1CNC(=O)CSc1ncc2c(n1)-c1ccc(Cl)cc1N(Cc1ccccc1)S2(=O)=O	1%
CC(C)NC(=O)C[C@@H]1c2nc(NC(=O)c3ccc(F)cc3)sc2C[C@@H]2[C@](C)(CO)[C@H](O)CC[C@]21C	i
Cc1ccc(NC(=O)/C=C/c2ccccc2Cl)cc1Cl	2.8µM*
Cc1cc(C(=O)N2CC(c3nnc(-c4ccncc4)o3)C3(CCOCC3)C2)n(C)n1 (stereo not given)	-1%
Cc1nc2c(C(=O)NC(C)c3ccccc3)cnn2c(C)c1Cc1ccccc1 (stereo not given)	8.9µM*
FC(F)(F)CN1C2CCC1CN(c1nnc(Cl)c3ccccc13)C2	0.71µM*
Cn1nc(C(=O)N2CCC3(CC2)N=C(c2cccc(Br)c2)NO3)c2ccccc21	i
O=C(c1ccc2c(Cl)c3c(nc2c1)CCCC3)N1CCN(c2cccc(Cl)c2)CC1	-19%
COc1ccc(C(=O)N2CCC3(CC2)NC(=O)N(c2ccccc2Cl)N3)cc1F	-5%
COc1cc(=O)n2c(c1C(=O)Nc1ccc(Br)cc1)CCCC2	-18%
OC1CCOC2(CCN(Cc3ccc[nH]3)CC2)C1 (stereo not given)	5%
COc1ccc(C(=O)N2CCC(n3cc(-c4nc(C(C)C)no4)nn3)C2)cc1 (stereo not given)	i
COC[C@@H]1CN(S(=O)(=O)c2ccc(C)cc2C)C[C@H]1C(N)=O	-12%
O=C1CCN(S(=O)(=O)c2ccccc2)CCCN(Cc2ccc3[nH]ccc3c2)CCN1	11µM*
O=c1oc2c(CN3CCOCC3)c(O)ccc2cc1-c1ccc(Cl)cc1	7.1µM*
CCOC(=O)c1ccc(NC(=O)Nc2cc3c(cc2N2CCCC2)n(C)c(=O)n3C)cc1	i
COC(=O)[C@@H]1Cc2ncn(Cc3ccccc3)c2CN1S(=O)(=O)c1cccs1	i
COc1ccccc1CNC(=O)c1ccc2c(c1)C(O)CCCCCN2C (stereo not given)	i
CC(C)c1nc2c(c(-c3ccc(O)cc3)n1)CN([S+](=O)([O-])c1cccs1)CC2	i
Cc1cc(C(=O)N2CCCN(S(C)(=O)=O)C(c3ccccc3)CC(=O)NCC2)n(C)n1 (stereo not given)	10%
Cc1ccc(OCC(=O)Nc2c(C(=O)c3ccccc3)oc3ccccc23)cc1C	31%
COc1ccc(C2Cn3nnc(C(=O)N4CCC(C(=O)NC5CCCCC5)CC4)c3CO2)cc1 (stereo not given)	26%
CC(=O)NC[C@H]1OC[C@@H](N(Cc2cccc(C#N)c2)Cc2cccc(C#N)c2)[C@@H]1O	i
Cc1noc(C2CC3(CCN(C(=O)c4n[nH]c(=O)c5ccccc45)CC3)CN2C)n1 (stereo not given)	-4%
COc1cccc(NC(=O)C2CCN(S(=O)(=O)c3cc(-c4noc(C)n4)ccc3C)CC2)c1	10µM*
SMILES	Pf Dd2 growth
O=C(C1CC(=O)N(c2n[nH]c3cccc(F)c23)C1)N1CCN(c2ccc(F)cc2)CC1 (stereo not given)	-21%
O=c1[nH]c(C2CCCN(Cc3ccc(Cl)cc3)C2)nc2ccc(F)cc12 (stereo not given)	8.9µM*
CC(=O)Nc1ccc(CN2CCC23Cc2ccccc2NC3=O)cc1 (stereo not given)	-1%[44.1 µM]
Cc1ncc2c(c1CNC(=O)c1ccccc1-c1ncc[nH]1)CCNC2	-15%
COCCN1C(=O)c2ccccc2C(C(=O)NC(C)C)C12CCCCC2 (stereo not given)	-7%
COC(=O)[C@@H]1Cc2c([nH]c3ccccc23)[C@H]2C[C@@H](NCCCn3ccnc3)C[C@@H](c3ccc(Cl)c(F)c3)N21	3.2µM*
CCn1ccc(C(=O)N2CCC(Cc3nncn3CC3CC3)CC2)n1	i
COCCn1cnc2ccc(-c3cccc(O)c3)nc2c1=O	-8%[44.1 µM]
O=C(C1COc2ccccc2O1)N1CCN(c2cc(-c3ccc(Cl)cc3)[nH]n2)CC1 (stereo not given)	i
COc1cc(C(=O)Nc2ccc3c(c2)N(C2CCCC2)C(=O)c2ccccc2S3)cc(OC)c1OC	8.9µM*
Cc1cccc(C(=O)N2CCC3(CC2)CC(c2ccccc2)C(=O)N3)c1 (stereo not given)	-9%
N#Cc1ccccc1Cn1nnc2c(=O)[nH]c(C3CCCN(S(=O)(=O)c4ccc(F)cc4)C3)nc21 (stereo not given)	i
Cc1cc(C)cc(NC(=O)c2ccc3c(c2)N(C)C2CCCCCN2C3=O)c1 (stereo not given)	i
COc1ccccc1Cn1cnc2cccnc21	-13%[44.1 µM]
CN(C)C[C@@H]1CN(c2ccncn2)C[C@H]1NC(=O)Cn1c(=O)oc2ccccc21	19%
COc1ccc(NC(=O)/C=C\C(=O)N(c2ccc(C(C)C)cc2)C(C(=O)NCc2ccco2)c2ccc(C)cc2)cc1 (stereo not given)	10µM*
CS(=O)(=O)N1CCC2(C1)OC(=O)Nc1ccccc12 (stereo not given)	24%[44.1 µM]
CCN1CCN(CCCNC(=O)c2cnn(-c3ccc(C)cc3)c2C2CCN(C(=O)OC(C)(C)C)CC2)CC1	-4%
COCC(=O)NC[C@H]1Cn2c(-c3ccc(Cl)cc3)cnc2CO1	i
CCN1c2cc(C(=O)Nc3ccc(C)cc3)ccc2C(=O)N2CCCCC21 (stereo not given)	i
Cc1c(CCNC(=O)Cc2ccccc2)sc2nc(-c3ccc(F)cc3)nn12	i
O=C(NC1CC1)c1ccccc1OC1CN(Cc2cccc(C(F)(F)F)c2)C1	-24%
COc1nccc(N2CCC(CC(=O)NCCN3CCCCC3)CC2)n1	-27%
CC(C)CCN1CCNC(=O)C1CC(=O)N(Cc1cnn(C)c1)C1CC1 (stereo not given)	-3%
CC1(COc2ccccc2)COc2ccc(C(=O)NC3CCC(O)CC3)cc2N1 (stereo not given)	-21%[44.1 µM]
SMILES	Pf Dd2 growth
Cc1nonc1OCCNC(=O)c1ccc2nc(Cc3ccccc3F)oc2c1	-11%
CN(C)C[C@@H]1CN(C2CCOCC2)C[C@H]1NC(=O)C1CC=CCC1 (stereo not given in full)	4%
Cc1noc(-c2ccccc2Cl)c1C(=O)NCc1ccc(F)cc1F	10%
Cc1nnc([C@@H]2CC(F)(F)CN2S(=O)(=O)c2cccnc2)o1	i
CC(C)c1ccc(OCC(=O)NCC(c2ccc(Cl)cc2)N2CCOCC2)cc1 (stereo not given)	10µM*
COc1ccccc1C(CC(=O)NCC(C)C)c1cn(C)c2ccccc12 (stereo not given)	i
Cc1ccc(C(=O)N2CCc3nc(C)nc(-c4ccc(Cl)cc4)c3CC2)cc1	i
O=C1NCc2ccccc2CC12CCN(Cc1cc(F)ccc1F)CC2	0%
OCCCn1cnc2cc(-n3ccnc3-c3cc4n(n3)CCNC4)ccc21	1%
O=C1CCN(C(=O)[C@@H](Cc2ccccc2)NC(=O)c2ccoc2)CCOCCN1	-19%
O=C1Nc2ccccc2OCC12CCN([S+](=O)([O-])c1cccc(C(F)(F)F)c1)CC2	12%
COC(=O)c1ccc(NC(=O)c2c(NCc3cccc(F)c3)sc3c2CCCC3)cc1	13µM*
CC12CN3CC(C)(CN(C1)C3c1ccc(OCc3ccccc3)cc1)C2=O (stereo not given)	23%
CCOC(=O)C1(Cc2ccccc2)CCCN(S(=O)(=O)c2ccc(OC)c(OC)c2)C1 (stereo not given)	i
Cc1nc2c(c(-c3ccc(Cl)cc3)n1)CCN(C(=O)c1ccccc1)CC2	-17%
CCc1cccc(NC(=O)CN2C=C(C(=O)OC)C(C)=NS2(=O)=O)c1	62%
O=C(Nc1ccccc1F)N1CC(Oc2cccc(-c3nc(-c4ccccc4)no3)c2)C1	20%[5.79 µM]
CCn1ccc(C(=O)N[C@@H]2CN(S(C)(=O)=O)C[C@H]2CN(C)C)n1	33%
